{"source": "PubChem BioAssay (NCATS)", "note": "Results filed as inconclusive are left out. A number with no mark means an inactive call. Calls follow the shape of the dose curve; as a rule, active = well fitted cell-killing curve with a large enough effect; inconclusive = small, poorly fitted or top-dose-only effect; inactive = flat fitted curve, though single readings scatter. % is scaled to controls: 0 for no effect and ±100 for the full control effect."}
{"experiment": "qHTS assay to identify small molecule inhibitors of chordoma cells - UCH-2 (AID 1259356)", "details": "UCH-2 chordoma viability, CellTiter-Glo ATP luminescence, 48 h; series mostly up to 46.1 µM; activity change, negative = inhibition: at the top concentration"}
{"smiles": "C=C(C)C1CC=C(C)CC1", "note": "(configuration not stated)", "activity change, negative = inhibition": "13%"}
{"smiles": "C=C[C@]1(C)C[C@@H](OC(=O)CSCCN(CC)CC)[C@]2(C)[C@H](C)CC[C@]3(CCC(=O)[C@H]32)[C@@H](C)[C@@H]1O", "activity change, negative = inhibition": "4.68%"}
{"smiles": "CCN(CC)CCOc1ccc2nc(N(C)C)sc2c1", "activity change, negative = inhibition": "-0.444%"}
{"smiles": "O=C(O)[C@H]1C(=CCO)O[C@H]2CC(=O)N12", "activity change, negative = inhibition": "-4.09%"}
{"smiles": "CN[C@@H]1[C@H](O[C@H]2[C@H](O[C@H]3[C@H](O)[C@@H](O)[C@H](N=C(N)N)[C@@H](O)[C@@H]3N=C(N)N)O[C@@H](C)[C@]2(O)CO)O[C@@H](CO)[C@H](O)[C@H]1O", "activity change, negative = inhibition": "3.12%"}
{"smiles": "CO[C@H]1O[C@@H]2O[C@@]3(C)CC[C@H]4[C@H](C)CC[C@@H]([C@H]1C)[C@@]24OO3", "activity change, negative = inhibition": "-0.797%"}
{"smiles": "CC[C@H]1OC(=O)[C@H](C)[C@@H](O[C@H]2C[C@@](C)(OC)[C@@H](O)[C@H](C)O2)[C@H](C)[C@@H](O[C@@H]2O[C@H](C)C[C@H](N(C)C)[C@H]2O)[C@](C)(O)C[C@@H](C)CN(C)[C@H](C)[C@@H](O)[C@]1(C)O", "activity change, negative = inhibition": "2.15%"}
{"smiles": "CN(C)CCCSc1ccccc1NC(=O)/C=C/c1ccccc1", "activity change, negative = inhibition": "4.04%"}
{"smiles": "C[Si](C)(C)O[Si](C)(C)C", "activity change, negative = inhibition": "-2.36%"}
{"smiles": "CC(C)=CCC/C(C)=C/CC/C(C)=C/CC/C(C)=C/CC1=C(C)C(=O)c2ccccc2C1=O", "activity change, negative = inhibition": "8.02%"}
{"smiles": "OB(O)O", "activity change, negative = inhibition": "4.47%"}
{"smiles": "CC(=O)[C@H]1CC[C@H]2[C@@H]3C=CC4=CC(=O)CC[C@@]4(C)[C@H]3CC[C@]12C", "activity change, negative = inhibition": "-3.4% [at 20.6 µM]"}
{"smiles": "C=C1C(CCl)(CCl)C2(Cl)C(Cl)C(Cl)C1(Cl)C2(Cl)Cl", "note": "(configuration not stated)", "activity change, negative = inhibition": "1.22%"}
{"smiles": "O=C1/C(=C\\c2cccs2)CCC/C1=C\\c1cccs1", "activity change, negative = inhibition": "-0.319%"}
{"smiles": "CCN(CC)CCC(=O)N1c2ccccc2Sc2ccc(Cl)cc21", "activity change, negative = inhibition": "4.4%"}
{"smiles": "COc1ccccc1N1CCN(CCCC(=O)c2ccc(F)cc2)CC1", "activity change, negative = inhibition": "-0.29%"}
{"smiles": "CCCCCCCCCCCCCCCCOCCOCCOCCOCCOCCOCCOCCOCCOCCOCCOCCOCCOCCOCCOCCOCCOCCOCCOCCOCCO", "activity change, negative = inhibition": "4.71%"}
{"smiles": "CCCc1nc(C(C)(C)O)c(C(=O)OCc2oc(=O)oc2C)n1Cc1ccc(-c2ccccc2-c2nn[nH]n2)cc1", "activity change, negative = inhibition": "-0.274%"}
{"smiles": "CS(=O)(=O)c1ccc([C@@H](O)[C@@H](COC(=O)CN)NC(=O)C(Cl)Cl)cc1", "activity change, negative = inhibition": "8.13%"}
{"smiles": "O=C(O)CCC(=O)c1ccc(-c2ccccc2)cc1", "activity change, negative = inhibition": "-1.9% [at 20.6 µM]"}
{"smiles": "C#C[C@]1(O)CC[C@H]2[C@@H]3CCC4=C(CCC(=O)C4)[C@H]3CC[C@@]21C", "activity change, negative = inhibition": "10.8% [at 20.6 µM]"}
{"smiles": "C[C@H]1[C@@H](OC(=O)CCC(=O)O)O[C@@H]2OC3(C)CC[C@H]4[C@H](C)CC[C@@H]1[C@@]24OO3", "activity change, negative = inhibition": "-2.41%"}
{"smiles": "COc1ccc2nc(NC(=O)Nc3ccccc3)sc2c1", "activity change, negative = inhibition": "3%"}
{"smiles": "N[C@@H](Cc1cc(I)c(Oc2ccc(O)c(I)c2)c(I)c1)C(=O)O", "activity change, negative = inhibition": "2.21%"}
{"smiles": "CC1=CC(=O)NS(=O)(=O)O1", "activity change, negative = inhibition": "6.54%"}
{"smiles": "CC(CN1c2ccccc2Sc2cccnc21)N(C)C", "note": "(configuration not stated)", "activity change, negative = inhibition": "-24.7%"}
{"smiles": "O=c1n(CC2CO2)c(=O)n(CC2CO2)c(=O)n1CC1CO1", "note": "(configuration not stated)", "activity change, negative = inhibition": "-17.1%"}
